SMILES strings stand for the structures. Several values for one entry are separate records, joined by “and”; a condition that tells them apart may be missing. Equal entries are not always repeated. Records with an inconclusive call do not appear. Activity calls are given as the source filed them. Calls come from the whole dose curve; as a rule, active = well fitted cell-killing curve with a large enough effect in the repeat runs; inconclusive = weak or mixed curves; inactive = flat fitted curve, though single readings scatter.

In PubChem BioAssay (NCATS) one finds max response data, which are given here for 21 compounds.
% is set by controls: 0 for no effect and ±100 for the full control effect.

The nature of the experiment: qHTS assay for small molecule agonists of the antioxidant response element (ARE) signaling pathway measured by Nrf2-dependant transcriptional activity - cell viability counter screen (AID 720653). The following applies: ARE-bla HepG2 viability, CellTiter-Glo ATP luminescence, 16 h; stronger effect = lower value. The source says:
National Center for Advancing Translational Sciences [NCATS] NIH Chemical Genomics Center [NCGC] U.S. Environmental Protection Agency [EPA] National Institutes of Environmental Health Sciences [NIEHS] National Toxicology Program [NTP] Assay Overview: Oxidative stress has been implicated in the pathogenesis of a variety of diseases ranging from cancer to neurodegeneration. The antioxidant response element (ARE) signaling pathway plays an important role in the amelioration of oxidative stress. The CellSensor ARE-bla HepG2 cell line (Invitrogen) can be used for analyzing the Nrf2/antioxidant response signaling pathway. Nrf2 (NF-E2-related factor 2) and Nrf1 are transcription factors that bind to AREs and activate these genes. The CellSensor ARE-bla HepG2 cell line contains a beta-lactamase reporter gene under control of the Antioxidant Response Element (ARE) stably integrated into HepG2 cells. The activation of the report gene under culture conditions can be detected by fluorescence intensity. The cytotoxicity of the compounds against the ARE-bla HepG2 cell line was quantified by measuring the intracellular ATP content.
Assay Protocol Summary: ARE-bla HepG2 cells were dispensed at 2,000 cells/5 ul/well in 1536-well black wall/clear bottom plates using a Multidrop Combi (ThermoFisher Scientific, Waltham, MA) dispenser. After the assay plates were incubated at 37C/5% CO2 for 5 hrs, 23 nL of compounds dissolved in DMSO, positive controls or DMSO only was transferred to the assay plate by a pintool work station (Kalypsys, San Diego, CA). The plates were incubated at 37C/5% CO2 for 16 hrs. After 1 uL of LiveBLAzer B/G FRET substrate was added using a Flying Reagent Dispenser (FRD) (Aurora Discovery, San Diego, CA), the assay plates were incubated at room temperature for 2 hrs. The fluorescence intensity was measured by an Envision (PerkinElmer, Shelton, CT) plate reader. Cell viability using CellTiter Glo viability assay (Promega, Madison, WI) was also measured by adding 4 ul/well of CellTiter-Glo reagent into the same assay plate using a FRD. After 30 min incubation at room temperature, the luminescence intensity in the plates was measured using a ViewLux (PerkinElmer) plate reader.
On to `COP(=O)(OC)C(O)C(Cl)(Cl)Cl` (stereo unspecified), for which the max response is -9.64% (inactive). For the compound `CCOP(=S)(OCC)O/N=C(\C#N)c1ccccc1`, the max response is 4.22% (inactive).

Turning to `Oc1c(Br)cc(Br)cc1Br`, the max response was -5.17% (inactive) and -2.6% (inactive). `Cc1ccc(N=CN(C)C=Nc2ccc(C)cc2C)c(C)c1`: the max response was -11.3% (inactive).

Regarding `COP(=S)(OC)Oc1ccc(Sc2ccc(OP(=S)(OC)OC)cc2)cc1`, the max response was -17.2% (inactive).

As for `C[C@@H]1C[C@@H]([C@H](O)CC2CC(=O)NC(=O)C2)C(=O)[C@@H](C)C1`, the max response is 15.1% (inactive) and 0.954% (inactive) and 3.58% (inactive). With `O=c1n(Cl)c(=O)n(Cl)c(=O)n1Cl`, the max response was -3.02% (inactive). As for `CCCCCCCCCCCC[N+](C)(C)CCOc1ccccc1`, the max response was -6.97% (inactive). As for `Oc1ccc(Cl)cc1Cc1cc(Cl)ccc1O`, the max response is -12% (inactive). With `CNC(=O)Oc1cccc2ccccc12`, the max response was 6.76% (inactive) and -21.4% (inactive). Regarding `CCNc1nc(Cl)nc(NCC)n1`, the max response was 2.17% (inactive). As for `O=C(NC(=O)c1c(F)cccc1F)Nc1cc(Cl)c(OC(F)(F)C(F)C(F)(F)F)cc1Cl` (stereo unspecified), the max response is -21.7% (inactive). The value for `CN(C)C(=S)SSC(=S)N(C)C` was -25.3% (inactive); that for `COP(=O)(OC)OC=C(Cl)Cl` was -9.52% (inactive) [middle of 4 runs]. Turning to `CCCCCCCCC(=O)NCc1ccc(O)c(OC)c1`, the max response is -1.94% (inactive). Take `C=CCOC(Cn1ccnc1)c1ccc(Cl)cc1Cl` (stereo unspecified): the max response is -15.2% (inactive) and -7.32% (inactive). The figure for `N#Cc1nn(-c2c(Cl)cc(C(F)(F)F)cc2Cl)c(N)c1S(=O)C(F)(F)F` (stereo unspecified) is -35.8% (inactive); for `COCC(=O)N(c1c(C)cccc1C)C(C)C(=O)OC` (stereo unspecified) it is -4.71% (inactive); for `CCC(=O)O[C@H]1CC[C@H]2[C@@H]3CCC4=CC(=O)CC[C@]4(C)[C@H]3CC[C@]12C` it is -2.38% (inactive). The figure for `CC[n+]1c(-c2ccccc2)c2cc(N)ccc2c2ccc(N)cc21` is -16.8% (inactive); for `C[C@H]1C(=O)O[C@@H]2CCN3CC=C(COC(=O)[C@](C)(O)[C@]1(C)O)[C@H]23` it is -1.85% (inactive).
